# Compound activity as filed in PubChem.
# A selection: hits, their analogues and other compounds. The true share with any hit is near 2.9%.
# EPAC2 ant val: validation of human EPAC2 antagonists; EPAC2 Rap1B BODIPY-GDP exchange, fluorescence; Potency, µM (top dose mostly 112 µM), without a hit: top-dose activity, negative = inhibition, hits mostly inhibitors; 1.7% of 16,000 active;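 further: 100% = activation by cAMP agonist control; nearly all actives have a fitted effect of over 40% in size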
#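 Fluorescent exchange read-out: 100 nM EPAC2 with 250 nM RAP1B–BODIPY-GDP and 50 uM GDP; BODIPY-GDP release lowers fluorescence. Read at 480/540 nm every 5 min for 30 min at room temperature; normalized to 6.5 mM cAMP.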
# EPAC1 agonist: human EPAC1 agonism, validation; O95398; EPAC1 Rap1b BODIPY-GDP exchange, fluorescence; Potency, µM, for the others: max response, positive = active, most hits filed as activators; 1% of 16,000 active; AID 1645883; further: nearly all actives have a fitted effect of over 70% in size
# Target sequence (O95398 whole entry, looked up): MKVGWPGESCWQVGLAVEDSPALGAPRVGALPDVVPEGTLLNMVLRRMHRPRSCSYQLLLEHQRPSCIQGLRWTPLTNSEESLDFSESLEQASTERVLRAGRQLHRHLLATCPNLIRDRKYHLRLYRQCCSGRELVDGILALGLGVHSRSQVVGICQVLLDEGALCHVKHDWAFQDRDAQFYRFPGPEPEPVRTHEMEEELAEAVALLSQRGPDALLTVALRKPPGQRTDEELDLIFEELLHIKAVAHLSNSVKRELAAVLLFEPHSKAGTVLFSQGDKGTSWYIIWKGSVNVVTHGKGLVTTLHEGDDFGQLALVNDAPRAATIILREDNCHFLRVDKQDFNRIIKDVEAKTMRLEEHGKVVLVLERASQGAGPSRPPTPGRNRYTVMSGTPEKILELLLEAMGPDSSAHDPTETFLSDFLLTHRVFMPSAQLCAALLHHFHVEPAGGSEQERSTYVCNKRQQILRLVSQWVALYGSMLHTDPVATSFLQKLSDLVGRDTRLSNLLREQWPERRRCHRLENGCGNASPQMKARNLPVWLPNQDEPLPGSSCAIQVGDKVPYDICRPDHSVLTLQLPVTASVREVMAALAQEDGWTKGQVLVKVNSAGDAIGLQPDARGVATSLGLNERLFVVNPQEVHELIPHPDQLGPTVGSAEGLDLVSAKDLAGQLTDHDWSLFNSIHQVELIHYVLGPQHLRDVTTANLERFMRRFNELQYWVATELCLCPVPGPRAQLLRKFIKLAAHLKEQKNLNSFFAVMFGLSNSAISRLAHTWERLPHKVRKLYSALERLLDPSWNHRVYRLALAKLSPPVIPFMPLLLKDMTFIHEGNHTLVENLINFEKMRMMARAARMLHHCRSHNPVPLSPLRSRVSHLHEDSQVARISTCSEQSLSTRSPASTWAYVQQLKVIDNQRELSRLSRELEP
# * marks the source's active call; other numbers are inactive results; i = inactive; ? = inconclusive; ! = repeats disagree; [ ] = another dose, or the depositor's remark. The call rests on the fitted dose curve; in most records, active means well fitted curve in the direction sought with a large enough effect; inconclusive means small, poorly fitted or top-dose-only effect, or another doubt; inactive means no such curve, though single readings can be large; an effect the other way counts as inactive or inconclusive. Unless noted, on the % scale 0 is the no-effect control and ±100 the full control effect; potency means the concentration at half of the fitted maximal effect.
SMILES,EPAC2 ant val,EPAC1 agonist
Oc1ccc(/C=C\c2cc(O)cc(O)c2)cc1,28µM*,-17%
COc1cccc(-c2nc3cc4c(cc3cc2CN(C(=O)c2cccs2)C2CC2)CCC4)c1OC,?,-4%
CC(=O)Oc1ccc2c(c1)CCC1C2CC[C@]2(C)C(OC(C)=O)CCC12 (some centres undefined),-21%,?
CCCCN(CCC#N)c1ccc(/C=C/c2ccnc3ccccc23)cc1,18%,100µM*
COC(=O)c1c(C)cc(OC)cc1O,?,-32%
COCCn1c(=O)c(-c2cccc(C#N)c2)nc2cnc(Nc3ccccc3)nc21,10%,112µM*
COc1ccc(/C=C/C(=O)c2cc(O)ccc2O)cc1,?,9%
O=C(C[n+]1cccc2cc(Cl)ccc21)c1ccc(Br)cc1,-26%,112µM*
O=C(c1cnccn1)N1CCC[C@@]2(CCN(c3cccc(-c4ccccc4)c3)C2)C1,?,100µM*
O=C(Oc1ccccc1)N1CCC2(CC1)CCN(c1cccc(-c3ccccc3)c1)CC2,-14%,19%
c1ccc(-c2onc(-c3ccco3)c2-c2ccc3c(c2)OCO3)cc1,-18%,112µM*
COc1ncc2nc(CCc3ccccc3)c(=O)n(-c3ccccc3)c2n1,-44%,?
O=C(CCn1cncn1)NCC1Cc2cc(-c3ccsc3)cc(Cl)c2O1 (centres undefined),-24%,?
CC(C)(CO)Cc1cc(C(C)(C)C)c(O)c(C(C)(C)C)c1,56µM*!,4%
Cc1ccc(C(=O)Nc2cccc(-c3nc(CNC(=O)c4ccc5ccccc5n4)c(C)o3)c2)s1,-1%,3%
CCOC(=O)C[C@H]1c2ccc(C(F)(F)F)cc2S(=O)(=O)N1c1cccc(OC)c1,45µM*,-50%
COc1c(-c2ccccc2)oc2c(ccc3occc32)c1=O,4.5µM*,?
CC(CN1c2ccccc2Sc2cccnc21)N(C)C (centres undefined),16%,-16%
COc1ccc2c(c1)CCc1cnc(-n3ncc(C(=O)NCCCc4ccncc4)c3C)nc1-2,-15%,-8%
N[C@H](C(=O)O)C(O)C(O)C(O)CO (some centres undefined),-20%,112µM*
CC(C)[C@H]1COCCS(=O)(=O)N1Cc1ccc(Cl)cc1,?,-49%
CC(=O)N1CCN(c2nc3cc(C)ccc3cc2CN(C(=O)c2cccc3ccccc23)C2CC2)CC1,-20%,10%
COC(=O)C1=C(C)NC(C)=C(C(=O)OC(C)C)C1c1cccc2nonc12 (centres undefined),50µM*!,-11%
CCOC(=O)[C@H](CS)NCCN[C@@H](CS)C(=O)OCC,8%,-29%
O=C1NC(=O)[C@H]2[C@@H]1[C@@H]1C=C[C@H]2C1,-10%,8%
SMILES,EPAC2 ant val,EPAC1 agonist
Cc1ccc2[nH]nc(C(=O)N3CCOc4ccc(CN5CCc6sccc6C5)cc4C3)c2c1,-23%,-7%
COc1ccccc1C(=O)N(Cc1cc2cc3c(cc2nc1N(C)C)OCO3)CC1CCCO1 (centres undefined),?,13%
COc1ccc(-c2nc3cc(C)ccc3cc2CN(C(=O)c2ccc(C)s2)C2CC2)cc1OC,?,5%
C/C(=C(\CCOC(=O)c1ccccc1)SS/C(CCOC(=O)c1ccccc1)=C(/C)N(C=O)Cc1cnc(C)nc1N)N(C=O)Cc1cnc(C)nc1N,-3%,9%
CN(C)CC/C=C1/c2ccccc2CSc2ccccc21,-10%[56.6 µM],-20%
C[C@@H]1C/C=C/C=C/C=C/C=C/[C@H](O[C@@H]2O[C@H](C)[C@@H](O)[C@H](N)[C@@H]2O)C[C@@H]2O[C@](O)(C[C@@H](O)C[C@H]3O[C@@H]3/C=C/C(=O)O1)C[C@H](O)[C@H]2C(=O)O,1%,-19%
COc1cc([C@@H]2c3cc4c(cc3C(O[C@@H]3O[C@@H]5CO[C@@H](C)O[C@H]5[C@H](O)[C@H]3O)C3COC(=O)[C@@H]32)OCO4)cc(OC)c1OP(=O)(O)O (some centres undefined),20%,-3%
CC(C)N=C(N)/N=C(\N)Nc1ccc(Cl)cc1,-10%[56.6 µM],-17%
O=C(c1cccc(F)c1)N1CCC2(CC1)CN(c1cccc(-c3ccccc3)c1)C2,?,89µM*
CC(C)=CCc1c(O)cc2occ(-c3ccc4c(c3)OCO4)c(=O)c2c1O,-25%,?
Nc1c(S(=O)(=O)O)cc(Nc2ccc(Nc3nc(Cl)nc(Nc4ccc(S(=O)(=O)O)cc4)n3)c(S(=O)(=O)O)c2)c2c1C(=O)c1ccccc1C2=O,79µM*,?
Cc1c(C(=O)NCc2nccs2)cnn1-c1ncc2c(n1)-c1ccccc1CC2,-11%,-1%
O=C([C@@H]1C[C@@H](Sc2nc3ccccc3[nH]2)CN1Cc1ccc(Cl)cc1)N1CCN(c2ccccc2F)CC1,-2%,0%
Cc1ccc(C(=O)Nc2cccc(-c3nc(CNC(=O)c4ccc(F)cc4Cl)c(C)o3)c2)s1,-10%,15%
Cc1ccc(S(=O)(=O)NC(=O)N[C@@H](C)Cc2ccccc2)cc1,-4%,-4%
CCN(CC)c1ccccc1/C=C/[n+]1ccc(CCCCI)c2ccccc21,56µM*,-110%
CCOC(=O)C1=C(C)NC(C)=C(C(=O)OCC)C1c1ccccc1C=CC(=O)OC(C)(C)C,-24%,-59%
CO[C@H]1C[C@@H]2CC[C@@H](C)[C@@](O)(O2)C(=O)C(=O)N2CCCC[C@H]2C(=O)O[C@H]([C@H](C)C[C@@H]2CC[C@@H](O)[C@H](OC)C2)CC(=O)[C@H](C)C=C(C)[C@@H](O)[C@@H](OC)C(=O)[C@H](C)C[C@H](C)/C=C/C=CC=C1C,?,-64%
Nc1cc(-c2ccncc2)c[nH]c1=O,35µM*!,?
CC(=O)OC1CC[C@]2(C)C(CC[C@@]3(C)C2C(=O)C=C2C4C(C)C(C)CC[C@@]4(C(=O)O)CCC23C)C1(C)C (some centres undefined),-20%,-189%
O=C(c1ccco1)N1CCC2(CCCN(c3cccc(-c4ccccc4)c3)C2)CC1,-15%,?
O=C(Nc1ccc(Oc2ccc(Cl)cc2)c(Cl)c1)c1cc(I)cc(I)c1O,-18%,100µM*
Cc1cnc2ccccc2c1/C=C/c1ccc(N(C)C)cc1,-34%,100µM*
O=C(NOCC1CC1)c1ccc(F)c(F)c1Nc1ccc(I)cc1Cl,-15%,?
CC(C)c1c(O)ccc2c1CCC1[C@@](C)(CO)CCC[C@@]21C (some centres undefined),-22%,28%
SMILES,EPAC2 ant val,EPAC1 agonist
CC(NC(=O)c1cc(F)ccc1F)c1nnc2n1CCN(Cc1ccc(-c3ccccc3)cc1)CC2 (centres undefined),-18%,0%
COc1ccccc1C1CN(Cc2cccc(C)n2)Cc2ccccc2O1 (centres undefined),?,15%
O=C(NCc1nnc2n1CCN(Cc1cccc(Cl)c1)CC2)c1cccc(F)c1,-39%,5%
CC[C@@H]1/C=C(\C)C[C@H](C)C[C@H](OC)[C@H]2O[C@@](O)(C(=O)C(=O)N3CCCC[C@H]3C(=O)O[C@H](/C(C)=C/[C@@H]3CC[C@@H](Cl)[C@H](OC)C3)[C@H](C)[C@@H](O)CC1=O)[C@H](C)C[C@@H]2OC,11%,9%
CCCCN(CCCC)C(=S)[S-].CCCCN(CCCC)C(=S)[S-].[Zn+2],21%,-6%
CCOC(=O)C(CCc1ccccc1)NC(C)C(=O)N1C(C(=O)O)CC2CCCC21 (centres undefined),-10%,13%
Cn1cccc1C(=O)N1CCC2(CCCN(c3cccc(-c4ccccc4)c3)C2)CC1,-11%,112µM*
O=c1c(-c2ccc(Cl)cc2)nc2cncnc2n1Cc1ccccc1Cl,-22%,112µM*
COc1ccc2ccc(=O)oc2c1CC=C(C)C,?,-40%
